PubChem BioAssay AID1159580 (chemical genetic matrix, 2015)
Values joined by “and” are separate entries in the source; they are usually repeats but may differ in a detail not shown here. Equal values may be shown once. About 2,000 (36%) of roughly 5,500 compounds were called active. Another 18% or so got no clear call; they are omitted. No stated cut-off is given here; in the data, active means normalized growth mostly below about 0.91 (no sharp cut-off); inconclusive means no clear call, values can overlap the other calls; inactive means mostly above about 0.92. Some of the results follow.

Assay: chemical genetic growth profiling, strain panel (AID 1159580);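 further: tested at 20 µM; growth read once vehicle control cultures reached saturation at 30 °C; 1 = growth at the plate median or of vehicle wells; lower values mean less growth of the strain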
Settings: S. cerevisiae deletion strains, growth OD

Measured: normalized growth

CCCc1nc2c(C)cc(-c3nc4ccccc4n3C)cc2n1Cc1ccc(-c2ccccc2C(=O)O)cc1
inactive: locus YAL013W, strain DEP1, hits give low values 1.01 | locus YAL021C, strain ccr4, hits give low values 1.02 | locus YAL026C, strain drs2, hits give low values 1 | locus YAL030W, strain snc1, hits give low values 1.01 | locus YBL061C, strain skt5, hits give low values 1.01 | locus YBR009C, strain hhf1, hits give low values 1.01 | locus YBR021W, strain FUR4, hits give low values 0.992 | locus YBR023C, strain chs3, hits give low values 1.01 | locus YBR171W, strain sec66, hits give low values 1.02 | locus YBR229C, strain ROT2, hits give low values 1 | locus YBR231C, strain swc5, hits give low values 1.02 | locus YBR279W, strain paf1, hits give low values 1.01 | locus YCL011C, strain gbp2, hits give low values 1.01 | locus YCL016C, strain dcc1, hits give low values 1 | locus YCL029C, strain bik1, hits give low values 1.01 | locus YCL069W, strain vba3, hits give low values 1.02 | locus YCR088W, strain abp1, hits give low values 1.02 | locus YDL005C, strain med2, hits give low values 1.02 | locus YDL035C, strain GPR1, hits give low values 0.98 | locus YDL040C, strain nat1, hits give low values 1.01 | locus YDL074C, strain BRE1, hits give low values 0.997 | locus YDL101C, strain DUN1, hits give low values 0.999 | locus YDL134C, strain PPH21, hits give low values 1 | locus YDL185W, strain tfp1, hits give low values 1.01 | locus YDL192W, strain arf1, hits give low values 1.02 | locus YDR001C, strain nth1, hits give low values 1.02 | locus YDR069C, strain doa4, hits give low values 1.03 | locus YDR101C, strain arx1, hits give low values 0.989 | locus YDR137W, strain rgp1, hits give low values 0.975 | locus YDR150W, strain NUM1, hits give low values 1.01 | locus YDR159W, strain sac3, hits give low values 0.978 | locus YDR162C, strain NBP2, hits give low values 1.01 | locus YDR195W, strain ref2 1.06 | locus YDR297W, strain sur2, hits give low values 1.01 | locus YDR318W, strain mcm21, hits give low values 1 | locus YDR334W, strain swr1, hits give low values 1.02 | locus YDR335W, strain msn5, hits give low values 1.03 | locus YDR388W, hits give low values 1.02 | locus YDR392W, strain spt3, hits give low values 0.829 | locus YDR502C, strain sam2, hits give low values 1 | locus YEL003W, strain gim4, hits give low values 1.02 | locus YEL037C, strain rad23, hits give low values 1.02 | locus YEL061C, strain CIN8 (second series), hits give low values 1.02 | locus YEL061C, strain CIN8, hits give low values 1.01 | locus YER015W, strain faa2, hits give low values 1.01 | locus YER016W, strain bim1, hits give low values 1.01 | locus YER110C, hits give low values 1.02 | locus YER111C, strain swi4, hits give low values 1.01 | locus YER155C, strain BEM2 (second series), hits give low values 0.926 | locus YER155C, strain BEM2, hits give low values 1 | locus YER167W, strain BCK2, hits give low values 0.998 | locus YFR010W, strain ubp6, hits give low values 1.03 | locus YGL078C, strain dbp3, hits give low values 1.01 | locus YGL086W, strain mad1, hits give low values 0.988 | locus YGL167C, strain pmr1, hits give low values 1.02 | locus YGL173C, strain kem1, hits give low values 1.01 | locus YGL227W, strain vid30, hits give low values 1.01 | locus YGL240W, strain doc1, hits give low values 1.01 | locus YGL248W, strain PDE1, hits give low values 0.994 | locus YGL253W, strain hxk2, hits give low values 1.03 | locus YGR078C, strain PAC10, hits give low values 0.997 | locus YGR135W, strain pre9, hits give low values 1.04 | locus YGR229C, strain SMI1, hits give low values 1.01 | locus YGR252W, strain gcn5, hits give low values 0.994 | locus YHR013C, strain ard1, hits give low values 1.04 | locus YHR027C, strain rpn1, hits give low values 1.01 | locus YHR030C, strain SLT2, hits give low values 1 and 0.973 | locus YHR079C, strain IRE1 (second series), hits give low values 0.997 | locus YHR079C, strain IRE1, hits give low values 0.967 | locus YHR094C, strain hxt1, hits give low values 1.01 | locus YHR129C, strain ARP1, hits give low values 0.996 | locus YHR142W, strain chs7, hits give low values 1.03 | locus YHR200W, strain rpn10, hits give low values 1 | locus YIL066C, strain RNR3, hits give low values 0.997 | locus YIL073C, strain SPO22, hits give low values 1.08 | locus YIL125W, strain kgd1, hits give low values 1 | locus YIR030C, strain dcg1, hits give low values 1.01 | locus YJL092W, strain hpr5, hits give low values 1.01 | locus YJL095W, strain BCK1 (second series), hits give low values 1 | locus YJL095W, strain BCK1, hits give low values 0.989 and 0.986 | locus YJL115W, strain asf1, hits give low values 1.01 | locus YJL129C, strain trk1, hits give low values 0.956 | locus YJL134W, strain LCB3, hits give low values 1 | locus YJL154C, strain vps35, hits give low values 1.01 | locus YJL164C, strain tpk1, hits give low values 1 | locus YJL166W, strain qcr8, hits give low values 1.01 | locus YJL168C, strain set2, hits give low values 1 | locus YJL187C, strain SWE1 (second series), hits give low values 0.995 | locus YJL187C, strain SWE1, hits give low values 1.01
